These results are taken from PubChem BioAssay (Tox21).

Results filed as inconclusive are left out. Where a call stands in place of a potency, no number is given. Calls of active or inactive are those of the source. Calls come from the whole dose curve; as a rule, active = well fitted activation curve with a large enough effect in the signal ratio in the repeat runs (not every such curve was filed as active); inconclusive = weak or mixed curves; inactive = flat fitted curve, though single readings scatter; the % refers to the signal ratio.
Potency is the fitted concentration of half-maximal effect.

The test is described as follows: qHTS assay to identify small molecule agonists of the TGF-beta/Smad signaling pathway (AID 1346859). The following applies: SBE-bla HEK293T, TGF-beta/Smad beta-lactamase reporter, 5 h; series mostly up to 76.8 µM. From the text: U.S. Tox21 Program National Center for Advancing Translational Sciences [NCATS] NIH Chemical Genomics Center [NCGC] U.S. Environmental Protection Agency [EPA] National Institutes of Environmental Health Sciences [NIEHS] National Toxicology Program [NTP] U.S. Food and Drug Administration [FDA] Tox21 Assay Overview: Transforming growth factor beta (TGF-beta) superfamily consists of a large number of structurally related dimeric proteins that act as hormones or local mediators in regulating a wide range of biological functions. This superfamily includes TGF-betas themselves, the bone morphogenetic proteins (BMPs) and the activins. These ligands induce oligomerization of serine/threonine receptor kinases and phosphorylate the cytoplasmic signaling molecules of Smad protein family. CellSensor SBE-bla HEK 293T cell line (Life Technologies, Carlsbad, CA), responsive to TGF-beta was used to screen Tox21 10K compound library for identification of agonists/antagonists of the Smad signaling pathway. This cell line contains a beta-lactamase reporter gene under control of the Smad binding element (SBE) stably integrated into HEK 293T cells.
Tox21 Assay Protocol Summary: SBE-bla HEK 293T cells were dispensed at 4,000/well in 6 uL of assay medium into black wall/clear-bottom 1536-well plates using a Multidrop Combi (ThermoFisher Scientific, Waltham, MA) dispenser. After the assay plates were incubated at 37 C and 5% CO2 for an overnight, 23 nL of compounds dissolved in DMSO, positive controls or DMSO only was transferred to the assay plate by a Pintool station (Kalypsys, San Diego, CA). The assay plates were incubated at 37 C and 5% CO2 for 5 hr. One uL of LiveBLAzer B/G FRET substrate (Life Technologies) was added using a Flying Reagent Dispenser (Aurora Discovery, San Diego, CA) and the plates were incubated at room temperature for 2 hr. Fluorescence intensity (405 nm excitation, 460 nm and 530 nm emissions) was measured using an Envision plate reader (PerkinElmer, Shelton, CT).
For the compound `CC1=NC(C)OC1C` (stereo not given), the Potency result was “inactive”.
For `CCCCCOC(=O)CCCC` the value was “inactive”.
For `O=C(O)c1ccc(Cl)c(Cl)c1` the value was “inactive”; for `O=c1[nH]sc2cc(Cl)ccc12`, “inactive”.
On to `CCCCCCCCS(=O)C(C)Cc1ccc2c(c1)OCO2` (stereo not given), for which the Potency result is “inactive”.
In the case of `Fc1ccc([C@@H]2CCNC[C@H]2COc2ccc3c(c2)OCO3)cc1`, the Potency entry is “inactive”.
The value for `C[C@]12CCC(=O)C=C1CC[C@@H]1[C@@H]2[C@@H](O)C[C@@]2(C)[C@H]1CC[C@]2(O)C(=O)COC(=O)CCC(=O)O` was “inactive”; that for `Cn1cc(C(=O)[C@@H]2CCc3nc[nH]c3C2)c2ccccc21` was “inactive”.
For `CNC(=O)c1ccccc1` the value was “inactive”.
For `CCc1cc(Cc2cc(CC)cc(C(C)(C)C)c2O)c(O)c(C(C)(C)C)c1` the value was “inactive”; for `O=C(NO)C1(NS(=O)(=O)c2ccc(Oc3ccc(F)cc3)cc2)CCOCC1`, “inactive”; for `O=C1C=CC(=O)N1`, “inactive”.
Consider `Clc1ccc(C(Cn2ccnc2)OCc2ccc(Sc3ccccc3)cc2)c(Cl)c1` (stereo not given), for which the Potency result is “inactive”.
The value for `CCC(CN)=C(c1ccccc1)c1ccccc1` was “inactive”; that for `O=C1c2c(O)ccc(Nc3ccc(CCO)cc3)c2C(=O)c2c([N+](=O)[O-])ccc(O)c21` was “inactive”; that for `CCN(CC)CCNC(=O)c1c(C)[nH]c(/C=C2\C(=O)Nc3ccc(F)cc32)c1C` was “inactive”.
Regarding `O=C(OCC(COC(=O)c1ccccc1)(COC(=O)c1ccccc1)COC(=O)c1ccccc1)c1ccccc1`, the Potency entry was “inactive”.
The value for `Nc1c2ccccc2nc2ccccc12` was 23.9 µM (active); that for `NC(=O)CC[C@@H]1NC(=O)[C@H](Cc2ccccc2)NC(=O)[C@H](Cc2ccc(O)cc2)NC(=O)CCSSC[C@@H](C(=O)N2CCC[C@H]2C(=O)N[C@@H](CCCN=C(N)N)C(=O)NCC(N)=O)NC(=O)[C@H](CC(N)=O)NC1=O` was “inactive”; that for `COc1cccc2c1C(=O)c1c(O)c3c(c(O)c1C2=O)C[C@@](O)(C(=O)CO)C[C@@H]3O[C@H]1C[C@H](N)[C@H](O[C@@H]2CCCCO2)[C@H](C)O1` was “inactive”.
The value for `Oc1ccc(C2(c3ccc(O)cc3)CC3CC2C2CCCC32)cc1` (stereo not given) was “inactive”.
For `O=C(NOCC1CC1)c1ccc(F)c(F)c1Nc1ccc(I)cc1Cl` the value was “inactive”; for `O=C(Oc1ccccc1)c1ccccc1C(=O)Oc1ccccc1`, “inactive”.
For the compound `Cc1[nH]cnc1C[C@H]1CCc2c(C)c3ccccc3n2C1=O`, the Potency entry is “inactive”.
As for `CCCCCCCCCCn1cc[n+](CCCCCCCCCC)c1C`, the Potency entry was “inactive”.
As for `O=C(Nc1cccc([N+](=O)[O-])c1)c1cc2ccccc2cc1O`, the Potency result was “inactive”.
Turning to `S=c1[nH]c2ccccc2s1`, the Potency result is “inactive”.
The value for `CCCCCCCCCOC(=O)c1ccc(O)cc1` was “inactive”.
Turning to `CCCCCCCCCCCCCCCC(=O)OC[C@H](O)[C@H]1OC(=O)C(O)=C1O`, the Potency entry is “inactive”.
The value for `Nc1ccccc1O` was “inactive”; that for `O=C1Cc2cc(CCN3CCN(c4nsc5ccccc45)CC3)c(Cl)cc2N1` was “inactive”; that for `CC(C)(C)C(=O)OCOC(=O)C1N2C(=O)CC2S(=O)(=O)C1(C)C` (stereo not given) was “inactive”.
`C=C(C)C(=O)OCC[N+](C)(C)C`: the Potency result is “inactive”.
As for `CC(C)OC(=O)c1cc2c(OCC(O)CNC(C)(C)C)cccc2[nH]1` (stereo not given), the Potency entry is “inactive”.
For `CC(C)c1ccc2c(c1)CC[C@H]1[C@](C)(CN)CCC[C@]21C` the value was “inactive”; for `Cc1cc(O)c(C(C)(C)C)cc1C(C)(C)C`, “inactive”; for `CCCC/C=C/CCCCO`, “inactive”.
Take `Cc1cc(C2CCCCC2)n(O)c(=O)c1`: the Potency entry was “inactive”.
The value for `Nc1nc2ccccc2n1Cc1ccc(F)cc1` was “inactive”; that for `O=C(O)c1c(Cl)cccc1Cl` was “inactive”.
